Source: PubChem (several laboratories)
LANA-H2B inh – blockers of LANA interaction with H2A/H2B – biochemical, FP readout, HTS, primary screen; Protein LANA1 (Human herpesvirus 8 type P (isolate GK18)), Q9QR71; cell-free LANA-H2A/H2B peptide, fluorescence polarization; inhibition, % (concentration not given with the values); 320,000 compounds, 0.6% hits; in the data active means inhibition mostly above about 10%, no sharp cut-off; inactive means mostly below about 6.7%
Rtt109 HAT inh – inhibitors of C. albicans Rtt109/Vps75 HAT, primary screen, biochemical, ThioGlo CoA-SH fluorescence, plate reader | Histone acetyltransferase RTT109 (Candida albicans (strain SC5314 / ATCC MYA-2876)), … | purified Rtt109/Vps75, 4 h | inhibition, % at 34.9 µM | 330,000 compounds, 0.16% hits | AID 540336, 2011;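 active means inhibition of at least 50% in every replicate; inconclusive means best replicate reaches 50% inhibition but some replicates fall short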
TLR4-MyD88 BLA – inhibitors of TLR4-MyD88 association in cells, primary screen, cell-based, HeLa CL3-4, BLA complementation, FRET ratio | HeLa CL3-4 TLR4/MyD88 BLA complementation | inhibition, % at 8.4 µM | 200,000 compounds, 0.18% hits | AID 861, 2007; in the data active means inhibition above about 25%
HTR2A ag – mouse Htr2a agonists via beta-arrestin recruitment, primary screen, cell-based, luminescence | 5-hydroxytryptamine receptor 2A (Mus musculus), P35363 | CHO-K1 mHTR2A beta-arrestin complementation; percent of 30 µM serotonin response | activation, % at 7.6 µM | 360,000 compounds, 0.66% hits;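 active means activation above a run cutoff, the mean activation of all tested compounds plus 3 SD, cut at about 14% in these data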
NOD2-RIPK2 inh – NOD2-RIPK2 binding disruptors in cells, primary screen, fluorescence, CHO cells, BLA complementation. Receptor-interacting serine/threonine-protein kinase 2 (Homo sapiens), O43353. CCF4 ratio. inhibition, % at 4.98 µM. 360,000 compounds, 0.38% hits. AID 624267, 2012; in the data active means inhibition above about 21%
TLR9-MyD88 block – inhibitors of TLR9-MyD88 association in cells, primary screen, cell-based, CHO, BLA complementation, fluorescence. CCF4 FRET ratio. inhibition, % at 4.98 µM. 340,000 compounds, 0.21% hits;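 active means inhibition above the mean over all tested compounds plus 3 SD, cut at about 21% in these data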
Of the large screens only hits and unclear results are named; the others gave an inactive call. Sampled rows, rich in hits. Any-hit rate of the full collection: about 1.8%.

CC(C)(C)Nc1nc(NCc2cccnc2)nc(N2CCOCC2)n1	none
CCS(=O)(=O)CCn1c([N+](=O)[O-])cnc1C	LANA-H2B inh 10.8
O=C(CSC1=NCCN1)Nc1ccccc1[N+](=O)[O-]	none
Cc1ccc(C2CC(c3cccs3)=NN2C(=O)c2ccco2)o1 (stereo unspecified)	LANA-H2B inh 20
CCC(=O)Nc1cc(C)c(OC)c(C)c1	Rtt109 HAT inh 52
COc1ccc(CN(C)C(C)C(=O)Nc2ccc(S(=O)(=O)N3CCCC3)cc2)c(OC)c1OC (stereo unspecified)	none (no result: Rtt109 HAT inh, HTR2A ag, NOD2-RIPK2 inh, TLR9-MyD88 block)
CCOc1ccc(C(=O)NC(=S)Nc2cc(C)ccn2)cc1[N+](=O)[O-]	LANA-H2B inh 98 (no result: TLR4-MyD88 BLA)
COc1cc(C(C)n2nnc3ccccc32)ccc1O (stereo unspecified)	none (no result: LANA-H2B inh, Rtt109 HAT inh, TLR4-MyD88 BLA)
C[C@H](CO)N1C[C@H](C)[C@@H](CN(C)C(=O)Nc2ccccc2)Oc2ccc(NC(=O)Nc3ccccc3)cc2C1=O	none (no result: TLR4-MyD88 BLA)
CCC(C)(C)NC(=O)C(c1ccc(OC)cc1)N(C(=O)CCC(=O)Nc1cc(C)on1)c1ccccc1F (stereo unspecified)	none (no result: TLR4-MyD88 BLA)
O=C(NCCc1ccc(F)cc1)c1ccc2c(=O)n3c(nc2c1)CCC3	none (no result: TLR4-MyD88 BLA)
Cc1ccc(-c2nnc(SCC(=O)N/N=C/c3ccc(C(=O)O)cc3)n2C2CCCCC2)cc1	LANA-H2B inh 12 (no result: TLR4-MyD88 BLA)
COC(=O)c1cccc(NC(=O)CC2C(=O)NCCN2C(=O)Nc2ccccc2)c1 (stereo unspecified)	LANA-H2B inh 189 (no result: TLR4-MyD88 BLA)
CCCC(=O)OCCNc1cc(SCc2ccco2)c2nonc2c1[N+](=O)[O-]	none
Cc1cc(NC(=O)C2CC(=O)N(c3cccc(Cl)c3)C2)no1 (stereo unspecified)	LANA-H2B inh 11 (no result: TLR4-MyD88 BLA)
COc1cccc(C(C)NC(=O)Nc2ccccc2Cl)c1 (stereo unspecified)	LANA-H2B inh 15
O=C(Nc1ccc(Cl)cc1)NC1CCCC1Cc1ccco1 (stereo unspecified)	LANA-H2B inh 17
Cc1ccc2[nH]c3c(N4CCN(Cc5ccc6c(c5)OCO6)CC4)ncnc3c2c1	none (no result: LANA-H2B inh, Rtt109 HAT inh, HTR2A ag, NOD2-RIPK2 inh, TLR9-MyD88 block)
O=C(C1CCCO1)N1CCN(Cc2c(O)ccc3ccccc23)CC1 (stereo unspecified)	Rtt109 HAT inh 142.0
O=C(CSc1nc(CCC2CCCC2)nc2ccccc12)NCc1ccc2c(c1)OCO2	LANA-H2B inh 14.8 (no result: Rtt109 HAT inh)
Nc1ccccc1Sc1nc2ccccc2[nH]1	Rtt109 HAT inh 101
CCOc1ccc(C(=O)N2CCN(C(=O)c3ccco3)CC2)cc1OCC	none
CC(C)Cc1nnc(NC(=O)c2cc(-c3ccccc3)nc3ccccc23)s1	none
C[C@H](CO)N1C[C@H](C)[C@@H](CN(C)C(=O)Nc2ccc(C(F)(F)F)cc2)Oc2ccc(NC(=O)Nc3ccccc3)cc2C1=O	LANA-H2B inh 143.2 (no result: TLR4-MyD88 BLA)
Cc1ccc(S(=O)(=O)N2CCC(C)CC2)cc1[N+](=O)[O-]	none (no result: LANA-H2B inh, Rtt109 HAT inh)
CCOC(=O)C1=C(Cc2ccc(F)cc2)C(=O)c2ccccc2C1=O	NOD2-RIPK2 inh 30
O=C(c1ccccc1)c1ccc(N2CCN(C(=O)c3ccc(F)cc3F)CC2)c(F)c1	none (no result: LANA-H2B inh, Rtt109 HAT inh, TLR4-MyD88 BLA)
CC1=C(C/C=C(\C)CCC[C@H](C)CCC[C@H](C)CCCC(C)C)C(=O)c2ccccc2C1=O	none (no result: Rtt109 HAT inh, TLR4-MyD88 BLA, TLR9-MyD88 block)
Cc1nn(-c2ccc(Cl)cc2)c2[nH]c(=O)c(CNCc3ccc4c(c3)OCO4)cc12	LANA-H2B inh 24
O=S(=O)(Nc1cc(Sc2ncn[nH]2)c(O)c2ccccc12)c1ccccc1	Rtt109 HAT inh active (no result: LANA-H2B inh, TLR9-MyD88 block)
Cc1cc(=O)[nH]c(N)n1	LANA-H2B inh 13 (no result: TLR4-MyD88 BLA)
Fc1cccc(F)c1-n1c(CN2CCCC2)csc1=S	LANA-H2B inh 33
COC(=O)c1cc(NC(=O)CC2C(=O)NCCN2C(=O)c2ccccc2)cc(C(=O)OC)c1 (stereo unspecified)	none
CCOC(=O)C(c1ccccc1)C(Nc1ccc(F)cc1)c1ccccn1 (stereo unspecified)	LANA-H2B inh 21 (no result: TLR4-MyD88 BLA)
O=C(C[C@H]1CC[C@@H](NC(=O)Cc2cccnc2)[C@@H](CO)O1)NCc1ccc2c(c1)OCO2	none (no result: LANA-H2B inh, Rtt109 HAT inh, TLR4-MyD88 BLA, TLR9-MyD88 block)
CC1(C(=O)NCCCN2CCCC2=O)CCN1CCc1ccccc1 (stereo unspecified)	none (no result: LANA-H2B inh, Rtt109 HAT inh, TLR4-MyD88 BLA, TLR9-MyD88 block)
CCNC(=O)C1CCCN(C(=O)c2ccc(F)c(Cl)c2)CC1 (stereo unspecified)	none (no result: LANA-H2B inh, Rtt109 HAT inh, TLR4-MyD88 BLA, TLR9-MyD88 block)
CCC1CO/C(=C(\C(Cl)=C(Cl)Cl)[N+](=O)[O-])N1 (stereo unspecified)	none (no result: TLR9-MyD88 block)
COc1ccc(NC(=S)N2CCN(Cc3ccccc3)CC2)cc1	none
Cc1cccc(Oc2ccccc2NC(=O)C2=COCCO2)c1	LANA-H2B inh active (no result: TLR4-MyD88 BLA)
Cc1ccc(/C=C2\C(=N)N3N=C(CC(=O)N4CCOCC4)SC3=NC2=O)o1	LANA-H2B inh 18 (no result: TLR4-MyD88 BLA)
COCCN(Cc1ccc(OC)cc1)c1c(C)nc2ccc(C(=O)Nc3ccc(NC(C)=O)cc3)cn12	none (no result: LANA-H2B inh, Rtt109 HAT inh, TLR4-MyD88 BLA, TLR9-MyD88 block)
CCOC(=O)c1ccccc1NC(=O)COC(=O)CN1C(=O)C2CC=CCC2C1=O (stereo unspecified)	LANA-H2B inh 161.7 (no result: TLR4-MyD88 BLA)
O=C(CNC(=O)c1ccccc1F)NCCN1C(=O)S/C(=C\c2ccc3c(c2)OCO3)C1=O	LANA-H2B inh 28 (no result: TLR4-MyD88 BLA)
Nc1nc2ccccc2[nH]1	none (no result: TLR4-MyD88 BLA)
COc1ccc(-c2nn(CCC#N)cc2C(=O)Nc2cccc(C(=O)O)c2)cc1[N+](=O)[O-]	LANA-H2B inh 15 (no result: TLR4-MyD88 BLA)
CCCN(CC(=O)Nc1ccccc1C)C(=O)CCCc1c[nH]c2ccccc12	none (no result: TLR4-MyD88 BLA)
COc1ccccc1CCNC(C)CCc1ccc(O)cc1 (stereo unspecified)	none (no result: TLR4-MyD88 BLA)
COC(=O)[C@]1(C)N[C@H](CN(C)C(=O)Nc2ccc(C)cc2)[C@@H]2C(=O)N(C)C(=O)[C@@H]21	LANA-H2B inh 160 (no result: TLR4-MyD88 BLA)
Cn1c(N)c(C(=O)COC(=O)CCC2CCCCC2)c(=O)n(C)c1=O	none
COC(=O)[C@@]1(C(C)C)N=C(c2cc(OC)c(OC)c(OC)c2)[C@]2(O1)C(=O)N(C)c1ccccc12	none (no result: LANA-H2B inh, Rtt109 HAT inh, TLR4-MyD88 BLA, TLR9-MyD88 block)
O=C1CCCC(O)=C1C=Nc1ccc(O)cc1	LANA-H2B inh 17, Rtt109 HAT inh inconclusive
COc1cc(CNC(=O)Nc2nc(C(N)Cc3ccc(C(F)(F)F)cc3)cs2)cc(OC)c1OC (stereo unspecified)	none (no result: LANA-H2B inh, Rtt109 HAT inh, TLR4-MyD88 BLA, TLR9-MyD88 block)
CC(C)(C)NC(=O)COc1ccc(CNCCc2ccccc2)cc1	none
CCNC(=O)c1sc2cc(C)ccc2c1Cl	LANA-H2B inh 36
O=C(Nc1ccc(-n2cnnn2)cc1)C1CCCCC1	LANA-H2B inh 13
Cc1ccc(SCC(=O)NNC(=O)CNC(=O)c2ccccc2F)cc1	none (no result: TLR4-MyD88 BLA)
